Experimental findings from PubChem BioAssay AID953 (National Center for Advancing Translational Sciences (NCATS), 2007) are described below.

The structures appear in SMILES notation. Some of the results follow. Results filed as inconclusive are left out. Active and inactive are the calls of the source. Calls follow the shape of the dose curve; as a rule, active = well fitted curve in the direction sought with a large enough effect; inconclusive = small, poorly fitted or top-dose-only effect, or effect the other way, or another doubt; inactive = no such curve, though single readings can be large or run the other way.

The assay is described as follows: Confirmation Concentration-Response Assay for Agonists of the Thyroid Stimulating Hormone Receptor: Activators of Intracellular cAMP Concentrations in Parental HEK 293. The note with it: parental HEK293 CNG biosensor, cAMP membrane potential fluorescence; series mostly up to 32.9 µM. The source says: NIH Chemical Genomics Center [NCGC] NIH Molecular Libraries Screening Centers Network [MLSCN] MLSCN Grant: 1 X01 MH080680-01 PI Name: Dr. Marvin Gershengorn NCGC Assay Overview: This cell based assay utilized a cyclic nucleotide gated ion channel (CNG) as a biosensor for cAMP induction. HEK 293 cells stably expressing the modified CNG were purchased from BD biosciences (http://www.atto.com/products/actone/features_benefits.shtml) . Stimulation of cAMP production causes the CNG to open and subsequent membrane depolarization to occur. A fluorescent membrane potential dye (BD biosciences) was utilized to detect cAMP stimulation in cells. The cells were maintained in DMEM medium (Invitrogen) containing 10 % FBS (Hyclone), 100 units/ml Penicillin, 100 ug/ml Streptomycin (Invitrogen), and 250 ug/ml Geneticin (Invitrogen) and 1 ug/ml Puromycin (Invitrogen) at 37C in 5% CO2. This assay was used as a counterscreen to "Confirmation Concentration-Response Assay for Agonists of the Thyroid Stimulating Hormone Receptor", to control for compounds signaling through endogenous receptors and other targets of HEK 293 cells.
NCGC Assay Protocol Summary: High Throughput Screening. Freshly passaged cells were dispensed into 1536-well assay plates at 4 ul/well in DMEM containing phenol red (Invitrogen), 10% FCS (Hyclone), and 100 units/ml Penicillin, 100 ug/ml Streptomycin (Invitrogen) and incubated at 37 C with 5% CO2 for 20 to 36 hrs before the robotic screening. The screen was initiated by addition of 4 ul/well membrane potential dye containing 100 uM RO 20-1724 (Sigma Aldrich), followed by 60 min incubation at room temperature to allow for dye equilibration across the cell membrane. 23 nl/well compound or control was then added to the assay plates, which were incubated for additional 30 min before reading a Envision fluorescence plate reader (Perkin Elmer) in bottom-read mode for fluorescence intensity (emission at 590 nm). Keywords: cAMP, CNG Ion Channel, quantitative high throughput screening, qHTS, HTS, probe identification, CNG, cAMP, cyclic nucleotide gated ion channel PubChem
For `O=C(CN1C(=O)NC2(CCCCC2)C1=O)NCCC1=CCCCC1`, the outcome was inactive.

With `CCOC(=O)CSc1nnc(NC(=O)c2cccc(S(=O)(=O)N3CCCCC3)c2)s1`, the result was inactive.

With `Cc1ccc(Nc2nc(CSc3nnnn3-c3ccccc3)cc(=O)[nH]2)cc1`, the result was inactive.

Take `O=C(COC(=O)C12CC3CC(CC(C3)C1)C2)NCc1ccco1`: the result was inactive.

For the molecule `CCOC(=O)c1cnc(-n2nc(C)cc2C)nc1-n1nc(C)cc1C`, the outcome was inactive.

For the molecule `C=CCn1c(COc2ccccc2F)nnc1SCC(=O)N1CC(=O)Nc2ccccc21`, the result was inactive.
